{
  "source": "PubChem BioAssay AID1347076",
  "about": "(National Center for Advancing Translational Sciences (NCATS), 2019)",
  "note": "The whole screen tested about 400,000 compounds, of which about 13,000 (3.2%) were called active. About 18% were inconclusive and are not listed. Calls come from the whole dose curve; as a rule, active = well fitted cell-killing curve with a large enough effect; inconclusive = small, poorly fitted or top-dose-only effect, or effect the other way; inactive = flat fitted curve, though single readings scatter. What follows is part of a selection rich in actives, with near analogues and random picks from the rest. % is set by controls: 0 for no effect and ±100 for the full control effect; potency is the fitted concentration of half-maximal effect.",
  "data": [
    {"assay": "qHTS assay for MDR1-selective chemotherapeutics: Primary screen using the drug-selected MDR subline cells KB-V1; note: nearly all actives have a fitted effect of over 60% in size", "details": "KB-V1 MDR cells viability, CellTiter-Glo, 72 h; series mostly up to 46.1 µM; activity change, negative = cytotoxicity: at the top concentration", "description": "A prime difficulty in effectively treating cancer is the development of cellular resistance to multiple structurally unrelated anticancer drugs, a phenomenon known as multidrug resistance (MDR). […] Numerous strategies to overcome P-gp-mediated MDR have been explored, including the design of drugs that evade recognition and efflux, and development of inhibitors to block efflux and restore drug accumulation. […] An alternative approach is to exploit resistance by identifying drugs that target MDR cells over the non-resistant parental cells from which they were selected. […] The development of MDR1-selective agents represents a new strategy for resolving multidrug resistance, as it remains a long-standing clinical challenge for cancer chemotherapy.\nOur goal is to identify compounds that selectively kill P-gp-expressing MDR cells. We will identify MDR1-selective compounds by comparing toxicity of compounds in the screening library against parental, drug-naive (KB-3-1) adenocarcinoma cells as well as their drug-selected MDR sub-line (KB-V1). The differential toxicity of compounds against these two cell lines will be used to identify MDR1-selective compounds, whose cytotoxicity is potentiated, rather than diminished, by P-gp expression. This assay will be utilized to conduct a quantitative high-throughput screen (qHTS) in collaboration with the NIH Chemical Genomics Center to identify selective agents, and probe hits arising from the screen will be validated using secondary assays and characterized through a well-established follow-up research program. This screen was run against the entire NCGC library collection of about 400,000 compounds.\nNIH Molecular Libraries Probe Production Network [MLPCN]\nNIH Chemical Genomics Center [NCGC]\nPI: Michael Gottesman, National Cancer Institute, NIH\nBriefly, 5 microL of media containing either KB-V1 cells (columns 1-2, 4-48) are dispensed into Greiner white, treated solid-bottom 1536-well assay plates (media-only control is added to column 3). Compounds are then transferred via Kalypsys pin tool equipped with 1536-pin array (10 nL slotted pins, V&P Scientific, San Diego, CA). Following addition of compound, the plates are incubated at 37 degrees C for 72 hours. CellTiter-Glo (2.5 µL/well) is then added, and the plates are read in a ViewLux reader (Perkin-Elmer, clear luminescence filter, 1 second exposure, 1x binning) following a 10 minute incubation. All cells are dispensed in DMEM phenol-red free media containing 10% FBS.\nLibrary plates were screened starting from the lowest and proceeding to the highest concentration. Vehicle-only plates, with DMSO being pin-transferred to columns 5-48, will be inserted uniformly at the beginning and the end of each library in order to monitor and record any shifts in the background, which can be affected by reagent dispensers or loss in enzyme activity over time. Screening data will be corrected, normalized, and concentration-effect relationships will be derived by using publicly-available NCGC, NCATS curve fitting algorithms (http://ncgc.nih.gov/pub/openhts).", "values": [
      {"smiles": "Cc1cccc(-n2ncc(C(=O)N3CCN(c4ccc(Cl)cc4)CC3)c2C2CCN(C(=O)OC(C)(C)C)CC2)c1", "activity change, negative = cytotoxicity": "-29.7% (inactive)"},
      {"smiles": "Cc1cc(C)n(-c2nc(C(F)(F)F)nc3ccccc23)n1", "activity change, negative = cytotoxicity": "18.4% (inactive)"},
      {"smiles": "COc1ccc(NC(=O)N(C)C[C@@H]2OCc3cn(nn3)CCCC(=O)N([C@H](C)CO)C[C@H]2C)c(OC)c1", "activity change, negative = cytotoxicity": "-1.34% (inactive)"},
      {"smiles": "COc1cc(OC)c(OC)cc1/C=C1\\C=Cc2ccccc21", "activity change, negative = cytotoxicity": "-1.45% (inactive)"},
      {"smiles": "CC(=O)NCCNC(=O)c1cc(-c2cccc3ccccc23)nc2ccccc12", "activity change, negative = cytotoxicity": "-9.24% (inactive)"},
      {"smiles": "COc1cccc(NC(=O)N(C)C[C@@H]2Oc3ncc(Br)cc3C(=O)N([C@@H](C)CO)C[C@H]2C)c1", "activity change, negative = cytotoxicity": "-16.2% (inactive)"},
      {"smiles": "NC(=O)CSc1nnc(-c2cccc(S(=O)(=O)N3CCOCC3)c2)o1", "activity change, negative = cytotoxicity": "-1.06% (inactive)"},
      {"smiles": "Oc1c(CN2CCN(c3ccc(F)cc3)CC2)cc(Cl)c2cccnc12", "Potency": "5.17 µM (active)"},
      {"smiles": "O=C1NC(O)CCN1C1CC(O)C(CO)O1", "note": "(configuration not stated)", "activity change, negative = cytotoxicity": "3.08% (inactive)"},
      {"smiles": "COCc1ccc(C(=O)N2CCc3c([nH]c4ccccc34)C2c2ccccn2)s1", "note": "(configuration not stated)", "Potency": "18.4 µM (active)"},
      {"smiles": "Cc1ccc(S(=O)(=O)N2CCN(S(=O)(=O)N3CCOCC3)CC2)cc1", "activity change, negative = cytotoxicity": "6.91% (inactive)"},
      {"smiles": "CCCCc1ccc(S(=O)(=O)NC(=O)C2(C)CCN2C(=O)c2ccccc2)cc1", "note": "(configuration not stated)", "activity change, negative = cytotoxicity": "-1.95% (inactive)"},
      {"smiles": "CCN(C(=O)CSc1nnc(-c2ccncc2)o1)c1ccccc1", "activity change, negative = cytotoxicity": "2.6% (inactive)"},
      {"smiles": "Cc1c(C(=O)NCc2ccccc2)cnn1-c1ccccc1", "activity change, negative = cytotoxicity": "-2.59% (inactive)"},
      {"smiles": "CCOC(=O)Nc1ccc(NC(=O)OCC)cc1", "activity change, negative = cytotoxicity": "0.438% (inactive)"},
      {"smiles": "Oc1c(C(c2ccc(F)cc2)N2CCN(Cc3ccccc3)CC2)sc2nc(-c3ccco3)nn12", "note": "(configuration not stated)", "activity change, negative = cytotoxicity": "-1.49% (inactive)"},
      {"smiles": "CCCNC(=O)c1cc(C2CCCCN2S(=O)(=O)c2cn(C)cn2)on1", "note": "(configuration not stated)", "activity change, negative = cytotoxicity": "4% (inactive)"},
      {"smiles": "CC1=C(C(=O)Nc2ccccc2Cl)C(c2cccs2)n2ncnc2N1", "note": "(configuration not stated)", "activity change, negative = cytotoxicity": "-6.43% (inactive)"},
      {"smiles": "Cc1nn(CC(=O)N/N=C/c2ccc(F)cc2)c(C)c1[N+](=O)[O-]", "activity change, negative = cytotoxicity": "18.1% (inactive)"},
      {"smiles": "CCN(CC)c1cc(NC2CCCCC2)c2c3c(onc13)-c1ccccc1C2=O", "activity change, negative = cytotoxicity": "25.8% (inactive)"},
      {"smiles": "CCc1ccc(CNC(=O)C2CCCN(c3nc4ccccc4o3)C2)cc1", "note": "(configuration not stated)", "Potency": "14.6 µM (active)"},
      {"smiles": "O=C(Nc1cccnc1)c1noc2c1CCCCC2", "Potency": "23.1 µM (active)"},
      {"smiles": "C=CCn1c(SCC(=O)c2ccc(Br)cc2)nnc1C(C)NC(=O)Cc1ccc(OC)cc1", "note": "(configuration not stated)", "activity change, negative = cytotoxicity": "0.852% (inactive)"},
      {"smiles": "CCSc1nnc(-c2cc3c(s2)-c2ccccc2CC3)o1", "activity change, negative = cytotoxicity": "-21.7% (inactive)"},
      {"smiles": "O=C(c1ccc(S(=O)(=O)N2CCCC2)cc1)N1CCN(c2ccccc2F)CC1", "activity change, negative = cytotoxicity": "-7.58% (inactive)"},
      {"smiles": "Cc1cc2c(cc1C)N1C(=O)c3cc4ccccc4cc3NC(=O)C1C(=O)N2", "note": "(configuration not stated)", "activity change, negative = cytotoxicity": "18.4% (inactive)"},
      {"smiles": "Cc1ccc(C(=O)N/C(=C/c2ccc(-c3cccc([N+](=O)[O-])c3)o2)C(=O)NCCCN(C)C)cc1", "activity change, negative = cytotoxicity": "-1.53% (inactive)"},
      {"smiles": "CCCc1nc2c3ccccc3ccn2c1Cc1ccccc1C(F)(F)F", "activity change, negative = cytotoxicity": "20.4% (inactive)"},
      {"smiles": "CC(=O)NCCC(=O)Nc1nc(-c2ccc3c(c2)OCCO3)cs1", "activity change, negative = cytotoxicity": "13% (inactive)"},
      {"smiles": "Cn1c(Nc2ccc(F)cc2)nc2cc(-c3ccsc3)sc2c1=O", "activity change, negative = cytotoxicity": "3.2% (inactive)"},
      {"smiles": "COc1cccc(-c2cnc3c(NC(C)=O)cc(-c4cc(F)ccc4OC)cn23)c1", "Potency": "7.31 µM (active)"},
      {"smiles": "Cc1ccc(S(=O)(=O)N(Cc2cc3ccccc3[nH]c2=O)CC2CCCO2)cc1", "note": "(configuration not stated)", "activity change, negative = cytotoxicity": "0% (inactive)"},
      {"smiles": "CCOC(=O)C1(C)CCCN(C(=O)c2ccc(F)c(Cl)c2)C1", "note": "(configuration not stated)", "activity change, negative = cytotoxicity": "1.02% (inactive)"},
      {"smiles": "CCCCn1nnnc1C(c1cccc(OC)c1OC)N1CCN(C/C=C/c2ccccc2)CC1", "note": "(configuration not stated)", "activity change, negative = cytotoxicity": "14.1% (inactive)"},
      {"smiles": "O=C(OCc1ccccc1)N1CCC2CC1c1cc(N3CCN(S(=O)(=O)c4cc(Cl)cc(Cl)c4)CC3)ccc12", "note": "(configuration not stated)", "activity change, negative = cytotoxicity": "-9.13% (inactive)"},
      {"smiles": "N#Cc1c(-c2ccccc2)nc(SCc2cccc(C(F)(F)F)c2)[nH]c1=O", "activity change, negative = cytotoxicity": "2.26% (inactive)"},
      {"smiles": "CN(C)c1nc(N)nc(CSc2nnnn2-c2cccc3ccccc23)n1", "Potency": "6.51 µM (active)"},
      {"smiles": "CC(Oc1ccc(Br)cc1)C(=O)NCC(c1ccco1)N1CCCCC1", "note": "(configuration not stated)", "Potency": "14.6 µM (active)"},
      {"smiles": "Cc1ccc(-c2cc(-c3coc4ccccc4c3=O)c3c(n2)-c2cc(Cl)ccc2OC3)cc1", "activity change, negative = cytotoxicity": "23.8% (inactive)"},
      {"smiles": "COc1ccc2c(c1)C(c1cccs1)=NNC(c1cccnc1)=N2", "activity change, negative = cytotoxicity": "-13.5% (inactive)"},
      {"smiles": "O=C(Nc1ncccc1O)c1ccc(S(=O)(=O)N2CCCC2)cc1", "activity change, negative = cytotoxicity": "-28.8% (inactive)"},
      {"smiles": "CCOC(=O)c1cnn2c(SC)ncnc12", "activity change, negative = cytotoxicity": "6.59% (inactive)"},
      {"smiles": "O=C(NC1C2CC3CC(C2)CC1C3)c1ccc(N2CCNCC2)c([N+](=O)[O-])c1", "note": "(configuration not stated)", "activity change, negative = cytotoxicity": "-24.8% (inactive)"},
      {"smiles": "COc1ccc(C(O)c2nc(-c3ccc(OC)nc3)cs2)cc1", "note": "(configuration not stated)", "activity change, negative = cytotoxicity": "-18.5% (inactive)"},
      {"smiles": "COc1ccc(-c2cc(NC(C)=O)c3ncc(-c4cc(OC)c(OC)c(OC)c4)n3c2)cn1", "Potency": "13 µM (active)"},
      {"smiles": "O=C(COC(=O)c1ccccc1Br)Nc1nnc(-c2ccccc2)o1", "activity change, negative = cytotoxicity": "-26.5% (inactive)"},
      {"smiles": "COc1ccccc1NC(=O)C1=C(C)Nc2nc3ccccc3n2C1c1cccs1", "note": "(configuration not stated)", "Potency": "5.8 µM (active)"}
    ]}
  ]
}
